Laboratory results from PubChem BioAssay (NCI).
About 83,000 compounds went through this panel and 20% of them were active in at least one assay; those are over-represented in the sample as a whole.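 96-well plates, one dose, 48 hours. Percent growth reported; active if below 10.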 Active and inactive are the calls of the source.

How the values were obtained:
Assay in all cases: NCI-60 one-dose screen, 48 h (100 = growth as untreated, 0 = no growth, -100 = all killed)
Details in all cases: 10 µM unless noted
DU-145 prostate = system: DU-145 prostate
K-562 leukemia = system: K-562 leukemia
MALME-3M melanoma = system: MALME-3M melanoma
MDA-MB-231 breast = system: MDA-MB-231 breast
RXF 393 renal = system: RXF 393 renal
SF-268 CNS = system: SF-268 CNS
SF-295 CNS = system: SF-295 CNS
SF-539 CNS = system: SF-539 CNS
UACC-257 melanoma = system: UACC-257 melanoma
M14 melanoma = system: M14 melanoma
HCT-15 colon = system: HCT-15 colon
HT29 colon = system: HT29 colon
SNB-75 CNS = system: SNB-75 CNS
SNB-19 CNS = system: SNB-19 CNS
U251 CNS = system: U251 CNS
PC-3 prostate = system: PC-3 prostate
SK-MEL-5 melanoma = system: SK-MEL-5 melanoma
UACC-62 melanoma = system: UACC-62 melanoma
LOX IMVI melanoma = system: LOX IMVI melanoma
SK-MEL-28 melanoma = system: SK-MEL-28 melanoma

Measured: growth

Brc1ccc2c(c1)c(-c1nc(-c3c[nH]c4ncccc34)cs1)cn2CCN1CCCCC1
inactive: DU-145 prostate 82.6% | MALME-3M melanoma 100% | MDA-MB-231 breast 62.1% | RXF 393 renal 60.4% | SF-268 CNS 75.9% | SF-295 CNS 91.5% | SF-539 CNS 87.3% | UACC-257 melanoma 96.7% | M14 melanoma 15.8% | HCT-15 colon 20.8% | HT29 colon 27.4% | SNB-75 CNS 67.7% | SNB-19 CNS 90% | U251 CNS 42% | PC-3 prostate 51.4% | SK-MEL-5 melanoma 68.2% | UACC-62 melanoma 78.2% | LOX IMVI melanoma 65.4% | SK-MEL-28 melanoma 106%
active: K-562 leukemia -15.7%

CC(=O)Nc1ccc(NC(=O)c2ccc([As](O)O)cc2)cc1
inactive: DU-145 prostate 108% | K-562 leukemia 33.1% | MALME-3M melanoma 113% | MDA-MB-231 breast 88.3% | RXF 393 renal 47.6% | SF-268 CNS 109% | SF-295 CNS 118% | SF-539 CNS 88.8% | UACC-257 melanoma 104% | M14 melanoma 101% | HCT-15 colon 85% | HT29 colon 112% | SNB-75 CNS 89.4% | SNB-19 CNS 92.9% | U251 CNS 56.5% | PC-3 prostate 100% | SK-MEL-5 melanoma 98.1% | UACC-62 melanoma 78.3% | LOX IMVI melanoma 76.4% | SK-MEL-28 melanoma 118%

CCCCCSC1C2C(=O)C(Br)=CC13CCNc1c(O)c4c5c(c13)=[N+]2CCC=5C=N4 (stereo not given)
active: DU-145 prostate -100% | K-562 leukemia -32% | MALME-3M melanoma -99.5% | MDA-MB-231 breast -7.12% | RXF 393 renal -28.5% | SF-268 CNS -51.7% | SF-539 CNS -79.6% | UACC-257 melanoma -79.6% | M14 melanoma -92.6% | HCT-15 colon -47.6% | HT29 colon -31.8% | SNB-75 CNS -88.8% | SNB-19 CNS -65.5% | U251 CNS -73.3% | PC-3 prostate -0.922% | SK-MEL-5 melanoma -95.2% | UACC-62 melanoma -51.2% | LOX IMVI melanoma -71% | SK-MEL-28 melanoma -18.2%
inactive: SF-295 CNS 20.9%

CCOP(=O)(NC[C@H]1O[C@](O)(CO)[C@@H](O)[C@@H]1O)OCC
inactive: DU-145 prostate 105% | K-562 leukemia 97.5% | MALME-3M melanoma 89.1% | MDA-MB-231 breast 94.3% | RXF 393 renal 96.4% | SF-268 CNS 94.4% | SF-295 CNS 104% | SF-539 CNS 96.3% | UACC-257 melanoma 98.4% | M14 melanoma 93.1% | HCT-15 colon 100% | HT29 colon 96.2% | SNB-75 CNS 80.2% | SNB-19 CNS 97% | U251 CNS 101% | PC-3 prostate 85.9% | SK-MEL-5 melanoma 96.5% | UACC-62 melanoma 99.8% | LOX IMVI melanoma 92.8% | SK-MEL-28 melanoma 116%

CCC(O)(CN)c1ccccc1 (stereo not given)
inactive: DU-145 prostate 107% | K-562 leukemia 107% | MALME-3M melanoma 101% | MDA-MB-231 breast 101% | RXF 393 renal 110% | SF-268 CNS 100% | SF-295 CNS 92.6% | SF-539 CNS 99% | UACC-257 melanoma 91.9% | M14 melanoma 95% | HCT-15 colon 103% | HT29 colon 95.6% | SNB-75 CNS 93.5% | SNB-19 CNS 106% | U251 CNS 93.6% | PC-3 prostate 87.5% | SK-MEL-5 melanoma 98.9% | UACC-62 melanoma 100% | LOX IMVI melanoma 105% | SK-MEL-28 melanoma 115%

COP(=O)(OC)C(O)c1ccc(Cl)cc1 (stereo not given)
inactive: DU-145 prostate 97.9% | K-562 leukemia 117% | MALME-3M melanoma 101% | MDA-MB-231 breast 123% | RXF 393 renal 108% | SF-268 CNS 94.6% | SF-295 CNS 100% | SF-539 CNS 103% | UACC-257 melanoma 99.7% | M14 melanoma 96.4% | HCT-15 colon 102% | HT29 colon 96.1% | SNB-75 CNS 89.4% | SNB-19 CNS 110% | U251 CNS 104% | PC-3 prostate 94.3% | SK-MEL-5 melanoma 98.7% | UACC-62 melanoma 101% | LOX IMVI melanoma 96.8% | SK-MEL-28 melanoma 109%

COC(=O)[C@@H](C)C[C@H](Cc1ccccc1)NC(=O)c1csc([C@@H](C[C@H](C(C)C)N(C)C(=O)[C@@H](NC(=O)[C@H]2CCCCN2C)C2CC2)OC(C)=O)n1
active: DU-145 prostate 2.33% | K-562 leukemia 9.03% | SF-295 CNS 9.01% | SF-539 CNS -0.629% | HT29 colon -12.4% | SK-MEL-5 melanoma -50.1% | LOX IMVI melanoma 8.42%
inactive: MALME-3M melanoma 63.6% | MDA-MB-231 breast 23% | RXF 393 renal 46.9% | SF-268 CNS 32.8% | UACC-257 melanoma 58.3% | M14 melanoma 10.8% | HCT-15 colon 12.3% | SNB-75 CNS 32.3% | SNB-19 CNS 38% | U251 CNS 13.6% | PC-3 prostate 27.2% | UACC-62 melanoma 60% | SK-MEL-28 melanoma 60.3%

CSc1nc(Cl)cc(N2CC2)n1
inactive: DU-145 prostate 110% | K-562 leukemia 120% | MALME-3M melanoma 105% | MDA-MB-231 breast 106% | RXF 393 renal 111% | SF-268 CNS 99.1% | SF-295 CNS 115% | SF-539 CNS 98.8% | UACC-257 melanoma 107% | M14 melanoma 114% | HCT-15 colon 100% | HT29 colon 112% | SNB-75 CNS 110% | SNB-19 CNS 108% | U251 CNS 110% | PC-3 prostate 92.5% | SK-MEL-5 melanoma 105% | UACC-62 melanoma 97.9% | LOX IMVI melanoma 111% | SK-MEL-28 melanoma 121%

C=CCn1cc(C=C2C(=O)N(C)C(=O)N(C)C2=O)c2ccccc21
inactive: DU-145 prostate 108% | K-562 leukemia 108% | MALME-3M melanoma 97.4% | MDA-MB-231 breast 88.4% | RXF 393 renal 89.9% | SF-268 CNS 97.8% | SF-295 CNS 66.4% | SF-539 CNS 102% | UACC-257 melanoma 94.4% | M14 melanoma 88.9% | HCT-15 colon 106% | HT29 colon 104% | SNB-75 CNS 78.7% | SNB-19 CNS 96.2% | U251 CNS 98.2% | PC-3 prostate 89.4% | SK-MEL-5 melanoma 94.9% | UACC-62 melanoma 93.8% | LOX IMVI melanoma 94.8% | SK-MEL-28 melanoma 97.9%

CC1=C(CCCOC(=O)[C@H](N)CC(C)C)C2=C(C)C3(CC3)[C@@](C)(O)C(=O)C2=C1
active: MALME-3M melanoma -44.7% | RXF 393 renal -74.7% | SF-295 CNS -5.7% | SF-539 CNS -7.07% | M14 melanoma -33.2% | HCT-15 colon 4.16% | SNB-75 CNS -7.8% | SK-MEL-5 melanoma -67.6%
inactive: DU-145 prostate 11.6% | K-562 leukemia 101% | MDA-MB-231 breast 11.5% | SF-268 CNS 14.6% | UACC-257 melanoma 24.4% | HT29 colon 12.6% | SNB-19 CNS 45.4% | U251 CNS 35.9% | PC-3 prostate 28.5% | UACC-62 melanoma 11.3% | LOX IMVI melanoma 41.8% | SK-MEL-28 melanoma 33.8%

CC(=O)OC1CCC2C3CCC4=C/C(=N/OC(=O)c5ccc(N(CCCl)CCCl)cc5)CCC4(C)C3CC(C)C12 (stereo not given)
inactive: DU-145 prostate 79.6% | K-562 leukemia 18.2% | MALME-3M melanoma 76.3% | MDA-MB-231 breast 78.5% | RXF 393 renal 67.9% | SF-268 CNS 62.9% | SF-295 CNS 81.5% | SF-539 CNS 75.6% | UACC-257 melanoma 105% | M14 melanoma 89.6% | HCT-15 colon 71.6% | HT29 colon 46.8% | SNB-75 CNS 70.5% | SNB-19 CNS 62.9% | U251 CNS 59.3% | PC-3 prostate 77.1% | SK-MEL-5 melanoma 67.5% | UACC-62 melanoma 72.5% | LOX IMVI melanoma 15.5% | SK-MEL-28 melanoma 108%

COC(=O)[C@@H](C[C@H](Cc1ccccc1)NC(=O)c1csc([C@@H](C[C@H](C(C)C)N(C)C(=O)[C@@H](NC(=O)[C@H]2CCCCN2C)C(C)C)OC(C)=O)n1)NC(=O)OCc1ccccc1
active: DU-145 prostate -3.78% [9.5 µM] | K-562 leukemia 2.99% [9.5 µM] | MALME-3M melanoma -42.5% [9.5 µM] | SF-295 CNS 3.92% [9.5 µM] | SF-539 CNS -19.1% [9.5 µM] | UACC-257 melanoma 6.49% [9.5 µM] | M14 melanoma -41.7% [9.5 µM] | HCT-15 colon 9.05% [9.5 µM] | HT29 colon -19.6% [9.5 µM] | U251 CNS 6.82% [9.5 µM] | SK-MEL-5 melanoma -3.63% [9.5 µM] | SK-MEL-28 melanoma -52.6% [9.5 µM]
inactive: MDA-MB-231 breast 18.6% [9.5 µM] | RXF 393 renal 39.8% [9.5 µM] | SF-268 CNS 15.2% [9.5 µM] | SNB-75 CNS 25.6% [9.5 µM] | SNB-19 CNS 25.4% [9.5 µM] | PC-3 prostate 32.2% [9.5 µM] | UACC-62 melanoma 27.1% [9.5 µM] | LOX IMVI melanoma 14.7% [9.5 µM]

CCOc1ccccc1C(=O)OCC(Cl)(Cl)Cl
inactive: DU-145 prostate 99.8% | K-562 leukemia 98.8% | MALME-3M melanoma 109% | MDA-MB-231 breast 114% | RXF 393 renal 109% | SF-268 CNS 101% | SF-295 CNS 105% | SF-539 CNS 101% | UACC-257 melanoma 112% | M14 melanoma 103% | HCT-15 colon 110% | HT29 colon 96.4% | SNB-75 CNS 98.3% | SNB-19 CNS 107% | U251 CNS 102% | PC-3 prostate 96.5% | SK-MEL-5 melanoma 106% | UACC-62 melanoma 107% | LOX IMVI melanoma 104% | SK-MEL-28 melanoma 118%

CC[C@H](C)[C@H](NC(=O)[C@H]1CCCCN1C)C(=O)N(C)[C@H](C[C@@H](OC(C)=O)c1cccc(C(=O)N[C@@H](Cc2ccccc2)C[C@H](C)C(=O)O)n1)C(C)C
active: DU-145 prostate -16.1% | K-562 leukemia 7.77% | MDA-MB-231 breast -0.17% | SF-295 CNS 2.98% | SF-539 CNS -10.7% | HCT-15 colon 9.38% | HT29 colon -13.2% | SNB-75 CNS 8.07% | SK-MEL-5 melanoma -24.5%
inactive: MALME-3M melanoma 64.1% | RXF 393 renal 31.2% | SF-268 CNS 18% | UACC-257 melanoma 47.9% | M14 melanoma 10% | SNB-19 CNS 26.9% | U251 CNS 13.6% | PC-3 prostate 25.4% | UACC-62 melanoma 40.4% | LOX IMVI melanoma 15.3% | SK-MEL-28 melanoma 69.3%
